Many of the other results were omitted from the sample, so hits are more common in it than they were.
CHX counter: counter-screen hit for Shiga toxin inhibitors, cycloheximide; cell reporter, cycloheximide protein synthesis inhibition counterscreen; max response, %; 300,000 tested, 12% active; in the data active means max response mostly above about 13%, no sharp cut-off; inactive means mostly below about 14%; further: read at 38.3 µM for the half of the compounds with a filed dose; 0% is about no effect
LASV entry inh: Lassa virus entry inhibition; Lassa virus pseudotype entry inhibition, cell reporter; 300,000 tested, 1.2% active; Potency, µM (highest dose often 37.9 µM), without a hit: at the highest dose activity change, negative = inhibition, hits mostly inhibitors; calls by dose curve; tested in HEK293 cells; further: potency means the concentration at half of the fitted maximal effect; on the % scale 0 is the no-effect control and ±100 the full control effect; nearly all actives have a fitted effect of over 50% in size
MARV entry inh: blocks Marburg virus binding to or entry into cells; 300,000 tested, 1.8% active; AID 540276; Marburg virus pseudotyped entry inhibition, cell reporter; Potency, µM (doses to about 37.8 µM), without a hit: at the top dose activity change, negative = inhibition, most hits filed as inhibitors; calls by dose curve; tested in HEK293 cells; further: potency means the concentration at half of the fitted maximal effect; on the % scale 0 is the no-effect control and ±100 the full control effect
Shiga inhibitor: blocks Shiga toxin action in Vero cells. Vero cells, Shiga toxin protein synthesis inhibition reporter. inhibition, % at 38.7 µM. 290,000 tested, 9.2% active. AID 2315; in the data active means inhibition mostly above about 28%, no sharp cut-off; inactive means mostly below about 43%; further: 0% is about no effect
AMA1 RON2 block: AMA1-RON2 (P. falciparum) interaction inhibition. AlphaScreen AMA1-biotinylated RON2 peptide binding. Potency, µM (highest dose often 58.2 µM), for the others: at the top dose activity change, negative = inhibition, usual class: inhibitors. 360,000 tested, 0.2% active. AID 720542; active means well fitted inhibition curve with a large enough effect; inconclusive means small, poorly fitted or top-dose-only effect; inactive means no such curve, though single readings can be large or run the other way;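 further: potency means the concentration at half of the fitted maximal effect; 0% = vehicle wells and -100% = peptide control; nearly all actives have a fitted effect of over 45% in size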
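AMA1 (3D7) with his tag at 25 nM final met compounds first, then biotinylated RON2 peptide at 25 nM; detection used donor plus acceptor beads, 10 µg/mL apiece, read by AlphaScreen after 30 min at room temperature.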
The depositor's hits bear a star; i = inactive; ? = inconclusive; nt = no result given; + = active, no number; [ ] = another dose, or the depositor's remark.

SMILES	CHX counter	LASV entry inh	MARV entry inh	Shiga inhibitor	AMA1 RON2 block
CCn1c2ccccc2c2cc(NC(=O)c3ccco3)ccc21	18.2*	?	-13.8%	40.8	-11.7%
CCOC(=O)c1c(C)[nH]c(C(=O)COC(=O)C2(C)CC2(Cl)Cl)c1C (stereo not given)	52.6*	5.4%	?	48.8	?
CCN(CC)c1ccc(/C=N/NC(=O)c2c[nH]c3ccccc23)cc1	34.9*	11.2µM*	3.6%	39.9*	-6.0%
c1ccc2c(c1)oc1c(N3CCN(Cc4ccc5c(c4)OCO5)CC3)ncnc12	36.0*	?	?	97.8*	-12.9%
Cc1nc2nc(SCC(=O)NC3CCC(C)CC3)nn2c(C)c1Cc1ccccc1 (stereo not given)	nt	2.7%[46.1 µM]	nt	nt	nt
CCOc1ccc(Nc2nc(N3CCOCC3)nc(N3CCOCC3)n2)cc1	-1.7	?	?	-3.2	-19.3%
CCCC(C)NC(=O)COC(=O)c1cc(Br)c(Br)s1 (stereo not given)	1.3	2.9%	-18.0%[46.1 µM]	-11.5	0.9%
CC(C)(C)c1ccc(NC(=O)CC2(C(F)(F)F)OCCO2)cc1	32.1*	?	17.5%	33.2	9.9%
COC1OC(c2ccccc2)=C(c2cnc(N)nc2)c2ccc(F)cc21 (stereo not given)	nt	nt	nt	nt	-5.4%
O=C(Nc1ccc(-c2nc3ccccc3[nH]2)cc1)C1CCCO1 (stereo not given)	11.8	?	?	18.5	0.2%
Clc1cccc(-c2cc3nc4c(c(NCc5ccco5)n3n2)CCCC4)c1	47.0*	-2.7%	-27.5%	131.2*	-2.9%
CCCn1cnc2cc(NCc3ccccc3OCC)ccc21	nt	-8.6%[46.1 µM]	-3.8%[46.1 µM]	nt	nt
Cc1ccc(-c2noc(CN3CCC(C(N)=O)CC3)n2)cc1	41.2*	?	1.4%	84.1*	5.9%
COc1ccccc1C(c1nnnn1Cc1ccco1)N1CCN(c2cccc(C)c2C)CC1 (stereo not given)	28.0*	9.2µM*	?	43.4*	-16.2%
COc1ccc(S(=O)(=O)Nc2cc(-c3cn4cccc(C)c4n3)ccc2C)cc1C	nt	-21.8%[46.1 µM]	?	nt	nt
C=CCn1c(COc2cccc(C)c2C)nnc1SCC(=O)N1CCN(c2ccccc2)CC1	-2.0	5.62µM*	?	2.0	?
CN(C)C(CNC(=O)c1sc2ccccc2c1Cl)c1ccco1 (stereo not given)	nt	nt	nt	nt	-3.5%
Cc1ccc(Cl)cc1N1CCN(C(=O)CCS(=O)(=O)c2ccc3c(c2)oc(=O)n3C)CC1	nt	-8.9%[46.1 µM]	nt	nt	nt
CC(Sc1nnnn1C)C(=O)Nc1ccc(N2CCOCC2)cc1 (stereo not given)	7.2	6.5%	26.2%	27.8	-3.6%
Cc1ccc(C(=O)NC(=S)NCC2CCCO2)cc1 (stereo not given)	64.6*	3.3%	?	102.4	-1.6%
CCc1cccc(CC)c1NC(=O)c1c(C)oc2ccc(O)c(CN3CCN(C)CC3)c12	nt	6.1%[46.1 µM]	?	nt	nt
COc1ccccc1C(C#N)N1N=C(C)CC1c1ccccc1 (stereo not given)	3.9	nt	nt	13.2	6.5%
Cc1oc2cc3oc(=O)c(CCC(=O)NCCN4CCOCC4)c(C)c3cc2c1C	29.1*	nt	nt	31.1*	-0.8%
O=C(c1noc2c1CCc1ccccc1-2)N1CCOCC1	35.8*	4.0%	-2.4%	42.6*	6.2%
CCOC(=O)Cn1nnc(-c2ccc([N+](=O)[O-])cc2)n1	10.7*	2.7%	13.5%	14.0	-20.4%
SMILES	CHX counter	LASV entry inh	MARV entry inh	Shiga inhibitor	AMA1 RON2 block
CCCCN(C)C(=O)c1sc(=O)n(Cc2ccc(Cl)c(Cl)c2)c1C	nt	nt	nt	nt	-4.2%
Brc1ccc(C2=N[C@@H](Cc3ccccc3)CO2)cc1	57.3*	nt	nt	+	nt
O=C1ON=C(c2ccc([N+](=O)[O-])cc2)/C1=C/c1ccccc1O	-1.7	11.5%[46.1 µM]	?	-5.7	-6.8%
Oc1ccc(-c2nccc(-c3ccc(Cl)cc3)n2)cc1	52.9*	0.7%	?	123.1*	8.5%
COc1ccccc1CNC(=O)C1CCC(CNS(=O)(=O)c2ccccc2)CC1 (stereo not given)	-5.7	nt	nt	-9.0	-9.1%
O=C1C(C=NCCCN2CCCC2=O)=C(O)c2ccccc21	40.4*	-23.1%	-18.6%	102.2*	-0.1%
CCc1ccccc1NC(=O)c1cc(S(=O)(=O)N2CCCc3ccccc32)ccc1F	nt	-1.5%[46.1 µM]	nt	nt	nt
Cc1cc(C(=O)Nc2c(F)cc(F)cc2Br)no1	13.6*	5.9%	10.0%	25.9	0.0%
CC1(C)CC(=O)C([C@H]2C3=C(CC(C)(C)CC3=O)Oc3ccccc32)C(=O)C1	nt	nt	-5.1%[46.1 µM]	nt	nt
Cc1nc(C(=O)N2CCc3c([nH]c4ccccc34)C2c2cc(F)ccc2F)cs1 (stereo not given)	24.1*	?	?	39.9*	-11.8%
Fc1ccccc1-c1csc(-c2cccnc2)n1	47.8*	?	29.4%[46.1 µM]	37.8*	5.7%
Cc1noc(C)c1COc1cccc(C(=O)NCCc2c[nH]c3ccccc23)c1	14.3	10µM*	?	17.2	-7.9%
CN(CCO)c1cccc2c1S(=O)(=O)N[C@H](Cc1ccccc1)CO2	nt	nt	nt	nt	0.9%
COc1ccc(NC(=O)c2noc(C(C)C)c2[N+](=O)[O-])cc1	36.5*	-6.2%[46.1 µM]	0.4%[46.1 µM]	50.0*	-11.5%
O=C1N(Cc2ccc(Br)cc2)c2cccc(Br)c2[C@@]12O[C@H](COc1ccccc1)CC1=CCCC12 (stereo not given in full)	nt	nt	11.3%[14.2 µM]	nt	nt
COc1cc(Br)cc(/C=N/N(CCO)C2=NS(=O)(=O)c3ccccc32)c1OC	-4.8	-27.9%[46.1 µM]	3.98µM*	12.7	-3.9%
Cc1ccccc1CNC(=O)C(C)N(c1ccccc1)S(C)(=O)=O (stereo not given)	nt	-16.5%[46.1 µM]	5.3%[46.1 µM]	nt	nt
Cc1cccc(CN2CCN(CC(=O)NCCc3ccc(Cl)cc3)C2=O)c1	nt	?	-7.5%[46.1 µM]	nt	nt
COC(=O)/C(=C\Nc1ccccc1N)c1ncc(C(F)(F)F)cc1Cl	67.9*	-10.9%	?	100.5*	15.5%
COc1ccc(NC(=O)Cn2nnc(C(=O)NCc3ccccc3Cl)c2N)cc1Cl	nt	-15.0%[46.1 µM]	nt	nt	nt
CNC(=O)CCc1nc(-c2ccc(C(C)(C)C)cc2)no1	41.2*	?	0.891µM*	57.3	0.9%
CC(SC(C)C(=O)NN=Cc1cccc(F)c1)C(=O)NN=Cc1cccc(F)c1 (stereo not given)	nt	7.9%[46.1 µM]	14.6%[46.1 µM]	nt	-3.0%
Cc1ccc(/C=C/C2=NN(Cc3ccccc3)C(=O)CC2)cc1	4.1	?	-0.3%	2.7	-7.7%
Cc1cccc(N2C(=O)N(Cc3cccc(C#N)c3)c3ccccc3S2(=O)=O)c1	nt	-1.8%[46.1 µM]	nt	nt	nt
CC1CCCC(C)N1C(=O)CSc1nnc(C2CCCCC2)o1 (stereo not given)	46.0*	-11.7%	-9.9%	92.5*	18.7%
SMILES	CHX counter	LASV entry inh	MARV entry inh	Shiga inhibitor	AMA1 RON2 block
Cc1ccc(Cl)c2c(N=Nc3ccccc3)c(O)[nH]c12	17.6*	nt	nt	65.9*	19.1%
COc1cccc(NC(=O)CCC(=O)N2Cc3ccccc3Oc3ncccc32)c1	nt	10.1%[46.1 µM]	nt	nt	nt
CSc1ncccc1C(=O)OCC(=O)c1cc(C)n(CC2CCCO2)c1C (stereo not given)	38.8*	?	-11.5%[46.1 µM]	56.0*	-12.4%
NC(=O)CC(NC(=O)c1ccc(Br)cc1)c1ccc(NC2CCCCCC2)c([N+](=O)[O-])c1 (stereo not given)	12.2*	nt	nt	15.8	-9.8%
CC1=C(C)C[C@@]23CCCN2C(=O)CCC[C@H]3C1	7.2	nt	nt	i	nt
O=C(Nc1ccc2c(c1)C(=O)OC2)c1ccc(F)cc1F	26.5*	?	-0.6%	34.9*	-14.2%
CCOC(=O)c1cc(S(=O)(=O)N2CCN(c3cc(Cl)ccc3C)CC2)[nH]n1	nt	2.0%[46.1 µM]	nt	nt	nt
CCCCOC(=O)c1ccc(N)cc1	14.9*	3.6%	3.5%	63.1*	-5.9%
CCN(C)c1cc2c(c3c1ccn3C)C1CCC2C1 (stereo not given)	nt	12.9%[46.1 µM]	nt	nt	?
